Molecular target: AMP-activated protein kinase, AMPK (Homo sapiens) (UniProt P54646+O43741+P54619+Q9UGJ0+Q9Y478+Q13131+Q9UGI9)
Assay: AMP-dependent Kinase enzyme assay. An in vitro enzyme assay that detects ADP turnover that is directly proportional to AMPK activity. This uses naive AMPK that is activated during the assay with MK-8722
Format: functional
Set-up: scale not given: direction of the effect not stated beside the values
Conditions: 30 µM

Row | SMILES | Percent Effect [%]
1 | CCCn1cc(NC(=O)c2cccc(CN3CC=CC3)c2)nn1 | 3.97
2 | CC(C)c1nc(C2CCCN2CCS(C)(=O)=O)no1 (stereo not given) | 6.84
3 | Cc1cccc2nc(CN3CCC(N4CCN(C)C4=O)CC3)cn12 | 6.81
4 | Cc1cnn(C2CN(c3nc(-c4ccncc4)nc4c3CCC4)C2)c1 | 4.55
5 | Cc1nccn1-c1cccc(N2CCC(OCC3CCCCO3)CC2)n1 (stereo not given) | 6.51
6 | COc1cccc(CCn2ccnc2-c2cn(C3CCNCC3)nn2)c1 | -20.9
7 | CCC[C@@H]1CN(c2cncc(C(=O)N3CCOCC3)n2)C[C@H]1N(C)C | 14.3
8 | Cc1nc(CN2CCCC2Cn2ccnc2C(C)C)nc2ccccc12 (stereo not given) | -10.6
9 | O=C(NC1CCN(Cc2ccc(F)cc2)CC1)c1ccc2c(c1)CCC2 | -2.43
10 | O=C(Cn1nc2ccccc2n1)N1CCCC(O)(CO)C1 (stereo not given) | -6.31
11 | Cc1cc(=O)n2nc(Oc3ccc(F)c(F)c3)sc2n1 | -9.97
12 | Cc1ccc(C2(O)CCN(C(=O)CCn3ccc(=O)[nH]c3=O)CC2)nc1 | 1.66
13 | CSC1(CNC(=O)N(C)Cc2ccc(C)s2)CCOCC1 | -2.72
14 | O=S(=O)(NCCCn1cncn1)c1ccc2c(c1)OCCCO2 | 10.2
15 | CN(CCc1noc(C2CC2)n1)C(=O)C1(N2CCCC2)CCCC1 | -3.61
16 | Cc1ccc(-c2cc(C(=O)N(C)Cc3noc4c3CCCC4)[nH]n2)o1 | 4.24
17 | O=C(NC1CCN(C2CC2)CC1)c1cn(-c2ccc(Cl)cc2)nn1 | 0.108
18 | CC(=O)NCCNC(=O)NCc1ccc(-n2ccc(C(F)(F)F)n2)cc1 | -0.713
19 | COCc1c(Br)cccc1NC(=O)CC(F)(F)F | -6.57
20 | CC(C)c1noc(OCC(=O)N2CCCCC2C)n1 (stereo not given) | -1.04

Row | SMILES | Percent Effect [%]
21 | CCN(CCCNC(=O)Nc1ccccc1C(C)C)S(C)(=O)=O | 11
22 | CN(C)CC1(O)CCCN(C(=O)Cn2ccc3ccccc32)CC1 (stereo not given) | -8.54
23 | Cc1cc(-c2n[nH]c3c2CN(S(=O)(=O)c2ccsc2)CC3)c(C)o1 | 4.26
24 | Cc1ccc(-c2cn(C3CCN(C(=O)[C@H]4CCCO4)CC3)nn2)cc1 | -0.746
25 | CC(C)[C@H]1CN(Cc2ccccn2)C[C@@H]1NC(=O)CCS(C)(=O)=O | 9.37
26 | COc1c(C)cnc(CN2CCCC(c3noc(C4CC4)n3)C2)c1C (stereo not given) | -0.157
27 | O=S(=O)(c1cn[nH]c1)N1CCC(O)(CN2CCOCC2)C1 (stereo not given) | 3.92
28 | CN(C)c1ccccc1C(=O)N1CCCC(c2ccc(C(=O)O)cc2)C1 (stereo not given) | -3.47
29 | O=C(CC1CCCC1)NCCNCc1cccc2c1OCCO2 | -3.45
30 | CN(CCc1ccccn1)c1cnn(C)c(=O)c1Br | -11.5
31 | O=C(C1CNCCN1C(=O)CCOc1ccccc1)N1CCCC1 (stereo not given) | 8.73
32 | Cc1cc(CN(C)C(=O)Nc2ccccc2C)no1 | 9.79
33 | Cc1nnc(CCNC(=O)Nc2ccc(S(C)(=O)=O)cc2)[nH]1 | 6.21
34 | CC(Oc1cccc(Cl)c1)C(=O)Nc1cnn(CCN(C)C)c1 (stereo not given) | -7.28
35 | Cc1ccccc1C(=O)NC[C@@H]1CCN(C(=O)CN2CCCC2)C[C@H]1O | -0.0834
36 | CN(C)c1nc2sc(C(=O)N3CCN(C(=O)OC(C)(C)C)CC3)cc2s1 | 63.5
37 | CCn1ncnc1C1CC(=O)NCc2nc(N3CCCC3)sc21 (stereo not given) | -10.2
38 | O=C(Nc1ccc(Br)cc1F)c1ccc(N2CCOCC2)nn1 | -1.73
39 | CN(C)S(=O)(=O)c1ccc(=O)n(CC2CCCCO2)c1 (stereo not given) | 8.37
40 | Cn1ncc2c(NC3CCSC3)nc(-c3ccncc3)nc21 (stereo not given) | 9.02

From ChEMBL document CHEMBL3988442, “University of Dundee, Small-Polar-MMV Screening Library” (2021)
